Experimental data taken from PubChem BioAssay (EPA / NIEHS).
Calls of active or inactive are those of the source. Rule for the calls: active = hit-call score of the fitted dose curve at least 0.9, where 1 is the maximum; inactive = score below 0.9.

Assay: CCTE_Shafer_MEA_dev_mutual_information_norm: CCTE's Neural Network Formation Assay for Mutual Information Normalization, Shafer Lab (AID 2284091);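 for AC50: potency is for a decrease in mutual information relative to DMSO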
Method: (§1) CCTE_Shafer_MEA_dev assay is conducted using Axion Biosystems 48 well microelectrode array (MEA) plates and Maestro recording system. Each well of the MEA plate contains a grid of 16 microelectrodes embedded in the culture surface. Electrically active cells, such as neurons, can be cultured over the electrodes, and electrical activity in these cells can be recorded extracellularly. The spontaneous firing of neurons is captured from each electrode on a microsecond timescale providing both temporally and spatially precise data. […] The CCTE_Shafer_MEA_dev assay uses primary cultures of rat cortical neurons. Recordings are made on days post-plating 5, 7, 9 and 12. As these cultures mature over time, neural networks develop functional activity and form cohesive networks in which electrical activity can be highly coordinated. CCTE_Shafer_MEA_dev_mutual_information_norm is 1 of 19 assay components of the CCTE_Shafer_MEA_dev assay. It is a measure of shared information between electrodes during a recording in a microelectrode array (MEA) using Axion Biosystems Maestro 768 channel amplifier with the AxIS adaptive spike detector. To collapse across multiple recordings made on days post-plating 5, 7, 9 and 12, the trapezoidal area-under-the-curve of the component is calculated.Data from the assay component CCTE_Shafer_MEA_dev_mutual_information_norm was analyzed into 1 assay endpoint. This assay endpoint, CCTE_Shafer_MEA_dev_mutual_information_norm, was analyzed in the negative analysis fitting direction relative to DMSO as the negative control and baseline of activity. Using a type of functional reporter, gain or loss-of-signal activity can be used to understand electrical activity.
(§2) On the day prior to culture, each well was coated thoroughly with 150 uL of 0.05% polyethyleneimine (PEI, Sigma Cat P3143) in 50 mM HEPES (Sigma Cat H7523) at a pH of 8. The plate was incubated at 37C for one hour. PEI was rinsed out with 500 uL of sterile water three times. Plates were stored at 4C until the day of culture. This culture was plated at a seeding density of 1.5 x 10^5 cells/well on a 48-well MEA plate, prepared as described above. Cells were administered via a 25 uL media/laminin ([…]; Sigma Cat L2020-1MG) drop directly onto the microelectrode array, as adding the cells with the laminin results in better attachment than pre-coating with laminin. After 2 hours, an additional 475 uL of cortical media was added and the cells returned to the incubator. Exposure starts at day 0 of plating and is continued over twelve days of network development until the experiment is terminated. Cells are fed with fresh medium on DIV 5 and 9, following the recordings on those days. The entire volume of media in the well is exchanged and any vehicle or compound treatment is renewed. Complete details are found in OP-NHEERL/ISTD/SBB/TJS/2015-03-r0 (available on request, email shafer.tim@epa.gov). Measurement of the electrical activity is non-invasive, and recordings can be made from the same plate over multiple different days of the culture. In cortical neurons, this allows for the measurement of extracellular action potentials over the period during which networks form in the MEA plate.
In the case of CC(=O)CC(c1ccccc1)c1c(O)c2ccccc2oc1=O (stereo not given), the outcome is reported as “inactive”.
With OCC(O)CO the outcome was “inactive”.
For COC(=O)[C@H]1[C@H]2C[C@@H]3c4[nH]c5cc(OC)ccc5c4CCN3C[C@H]2C[C@@H](OC(=O)c2cc(OC)c(OC)c(OC)c2)[C@@H]1OC, the AC50 was 5.56 µM (active).
In the case of O=C1NC(=O)C(c2ccccc2)(c2ccccc2)N1, the outcome is reported as “inactive”.
With CN(C)CCCN1c2ccccc2Sc2ccc(Cl)cc21 the AC50 was 5.4 µM (active).

Assay: CCTE_Shafer_MEA_dev_correlation_coefficient_mean: CCTE's Neural Network Formation Assay for Mean Correlation Coefficient, Shafer Lab (AID 2284093);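 for AC50: well mean pairwise spike train correlation integrated as AUC over recording days 5 to 12; potency fitted for loss of correlation relative to DMSO vehicle wells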
Method: as §1, with “coordinated. CCTE_Shafer_MEA_dev_correlation_coefficient_mean” for “coordinated. CCTE_Shafer_MEA_dev_mutual_information_norm”, “It measures the correlation coefficent of spikes (action potential firings) between every pair of electrodes in” for “It is”, “a well” for “a measure of shared information between electrodes”, “detector. The pairwise correlations are averaged across active electrodes to report a well-mean value.” for “detector.”, “component CCTE_Shafer_MEA_dev_correlation_coefficient_mean” for “component CCTE_Shafer_MEA_dev_mutual_information_norm”, “endpoint, CCTE_Shafer_MEA_dev_correlation_coefficient_mean,” for “endpoint, CCTE_Shafer_MEA_dev_mutual_information_norm,”
as §2
With CC(=O)CC(c1ccccc1)c1c(O)c2ccccc2oc1=O (stereo not given) the outcome was “inactive”.
In the case of OCC(O)CO, the outcome is reported as “inactive”.
In the case of COC(=O)[C@H]1[C@H]2C[C@@H]3c4[nH]c5cc(OC)ccc5c4CCN3C[C@H]2C[C@@H](OC(=O)c2cc(OC)c(OC)c(OC)c2)[C@@H]1OC, the AC50 is reported as 10 µM (active).
With O=C1NC(=O)C(c2ccccc2)(c2ccccc2)N1 the outcome was “inactive”.
In the case of CN(C)CCCN1c2ccccc2Sc2ccc(Cl)cc21, the AC50 is reported as 5.87 µM (active).
